# Reference: publication PMC7862700, “An all-to-all approach to the identification of sequence-specific readers for epigenetic DNA modifications on cytosine”
# How the values were obtained:
# Test in all cases: DAPPL (digital affinity profiling via proximity ligation, sequencing); 10 mM Tris-HCl pH 7.5, 50 mM NaCl, 1 mM DTT, 4% glycerol, room temperature, 30 min; GST-TFs on glutathione beads, 16-mer random dsDNA library, 0.1% formaldehyde crosslink after washing; high values mean tight binding
# FEV = target: T1, FEV (Homo sapiens, UniProt Q99581 1-238); details: protein: recombinant; tags: N-terminal GST; dsDNA, one strand shown
# T1 sequence: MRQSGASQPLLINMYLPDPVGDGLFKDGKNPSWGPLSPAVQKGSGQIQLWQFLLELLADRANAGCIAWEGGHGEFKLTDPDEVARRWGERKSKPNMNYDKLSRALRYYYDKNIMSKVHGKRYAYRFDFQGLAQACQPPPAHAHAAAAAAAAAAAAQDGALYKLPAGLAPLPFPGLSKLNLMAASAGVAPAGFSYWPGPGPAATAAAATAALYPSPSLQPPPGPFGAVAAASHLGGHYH
# Procedure, shortened: (§1)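 After expression in yeast as GST fusions, human transcription factors were bound to glutathione beads, DNA-barcoded and mixed with a tag-only sample. The pools were incubated with 200 nmole of a 16-mer random double-stranded DNA library in Tris/NaCl/DTT/glycerol buffer (30 min, room temperature), washed and crosslinked with 0.1% formaldehyde. Proximity ligation with BsaI/T4 ligase ran for 1 h at 37 °C, before PCR amplification and sequencing on an Illumina NextSeq500. Binding signal is a hexamer's read frequency for a factor divided by its frequency for the tag-only sample.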
# ETV5 = ETV5 (Homo sapiens, UniProt P41161 1-510); details: protein: recombinant; tags: N-terminal GST; dsDNA, one strand shown
# Sequence of ETV5 (P41161 whole entry): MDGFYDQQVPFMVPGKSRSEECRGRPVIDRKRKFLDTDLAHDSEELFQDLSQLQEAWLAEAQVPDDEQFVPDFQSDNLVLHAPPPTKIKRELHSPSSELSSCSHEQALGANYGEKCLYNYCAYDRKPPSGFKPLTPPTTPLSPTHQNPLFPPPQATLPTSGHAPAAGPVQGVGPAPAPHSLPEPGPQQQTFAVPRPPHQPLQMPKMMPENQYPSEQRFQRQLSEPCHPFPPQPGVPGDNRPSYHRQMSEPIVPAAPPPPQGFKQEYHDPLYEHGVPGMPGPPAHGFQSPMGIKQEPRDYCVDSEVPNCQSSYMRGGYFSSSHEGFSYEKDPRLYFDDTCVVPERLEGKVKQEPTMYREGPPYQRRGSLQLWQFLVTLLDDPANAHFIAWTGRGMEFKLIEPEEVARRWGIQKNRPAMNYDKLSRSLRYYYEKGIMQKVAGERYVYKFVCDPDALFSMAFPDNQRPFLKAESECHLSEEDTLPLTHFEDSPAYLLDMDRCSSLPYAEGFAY
# Procedure, shortened: as §1
# HSF1 = HSF1 (Homo sapiens, UniProt Q00613 1-529); details: protein: recombinant; tags: N-terminal GST; chain copies: 3; dsDNA, one strand shown
# Sequence of HSF1 (Q00613 whole entry): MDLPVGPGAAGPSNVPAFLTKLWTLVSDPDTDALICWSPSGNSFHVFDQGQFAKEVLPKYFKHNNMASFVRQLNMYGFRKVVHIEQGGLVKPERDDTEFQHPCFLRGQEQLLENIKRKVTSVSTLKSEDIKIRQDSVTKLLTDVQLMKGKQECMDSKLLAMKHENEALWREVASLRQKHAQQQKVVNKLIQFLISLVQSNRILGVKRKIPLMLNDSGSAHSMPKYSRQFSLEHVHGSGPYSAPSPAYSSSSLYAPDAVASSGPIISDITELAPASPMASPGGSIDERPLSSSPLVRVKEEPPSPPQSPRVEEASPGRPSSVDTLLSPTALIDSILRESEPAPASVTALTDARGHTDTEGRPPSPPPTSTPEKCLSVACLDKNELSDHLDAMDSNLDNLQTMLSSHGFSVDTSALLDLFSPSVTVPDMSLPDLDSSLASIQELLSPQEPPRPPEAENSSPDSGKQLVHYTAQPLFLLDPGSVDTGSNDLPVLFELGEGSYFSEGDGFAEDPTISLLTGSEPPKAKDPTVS
# Procedure, shortened: as §1
# SPIC = target: T2, SPIC (Homo sapiens, UniProt Q8N5J4 1-248); details: protein: recombinant; tags: N-terminal GST; dsDNA, one strand shown
# T2 sequence: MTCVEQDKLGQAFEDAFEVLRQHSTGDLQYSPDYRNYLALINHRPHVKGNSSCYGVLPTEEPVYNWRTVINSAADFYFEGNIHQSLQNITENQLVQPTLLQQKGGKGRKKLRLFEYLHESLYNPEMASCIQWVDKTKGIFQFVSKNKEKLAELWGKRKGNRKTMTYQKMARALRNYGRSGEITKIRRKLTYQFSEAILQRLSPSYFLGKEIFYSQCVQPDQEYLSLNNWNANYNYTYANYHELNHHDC
# Procedure, shortened: as §1
# ELF4 = ELF4 (Homo sapiens, UniProt Q99607 1-663); details: protein: recombinant; tags: N-terminal GST; dsDNA, one strand shown
# Sequence of ELF4 (Q99607 whole entry): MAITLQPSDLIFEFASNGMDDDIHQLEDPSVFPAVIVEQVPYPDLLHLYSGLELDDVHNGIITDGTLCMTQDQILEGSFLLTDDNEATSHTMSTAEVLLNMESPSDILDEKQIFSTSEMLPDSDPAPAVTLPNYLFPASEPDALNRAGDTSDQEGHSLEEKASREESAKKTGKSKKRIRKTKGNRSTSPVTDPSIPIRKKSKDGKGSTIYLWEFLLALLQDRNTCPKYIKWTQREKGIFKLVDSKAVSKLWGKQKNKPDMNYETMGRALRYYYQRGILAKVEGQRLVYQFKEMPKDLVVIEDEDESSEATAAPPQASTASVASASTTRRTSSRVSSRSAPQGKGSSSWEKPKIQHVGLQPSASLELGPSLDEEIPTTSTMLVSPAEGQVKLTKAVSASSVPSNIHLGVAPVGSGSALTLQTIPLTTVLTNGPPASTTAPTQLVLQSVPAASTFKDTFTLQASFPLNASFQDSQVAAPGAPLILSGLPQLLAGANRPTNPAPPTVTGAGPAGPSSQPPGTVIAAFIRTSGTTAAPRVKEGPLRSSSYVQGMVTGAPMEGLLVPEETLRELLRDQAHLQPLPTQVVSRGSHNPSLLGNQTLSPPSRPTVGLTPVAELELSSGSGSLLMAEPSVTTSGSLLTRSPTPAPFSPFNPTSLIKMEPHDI
# Procedure, shortened: as §1
# ELK4 = target: T3, ELK4 (Homo sapiens, UniProt P28324-2 1-405); details: protein: recombinant; tags: N-terminal GST; dsDNA, one strand shown
# T3 sequence: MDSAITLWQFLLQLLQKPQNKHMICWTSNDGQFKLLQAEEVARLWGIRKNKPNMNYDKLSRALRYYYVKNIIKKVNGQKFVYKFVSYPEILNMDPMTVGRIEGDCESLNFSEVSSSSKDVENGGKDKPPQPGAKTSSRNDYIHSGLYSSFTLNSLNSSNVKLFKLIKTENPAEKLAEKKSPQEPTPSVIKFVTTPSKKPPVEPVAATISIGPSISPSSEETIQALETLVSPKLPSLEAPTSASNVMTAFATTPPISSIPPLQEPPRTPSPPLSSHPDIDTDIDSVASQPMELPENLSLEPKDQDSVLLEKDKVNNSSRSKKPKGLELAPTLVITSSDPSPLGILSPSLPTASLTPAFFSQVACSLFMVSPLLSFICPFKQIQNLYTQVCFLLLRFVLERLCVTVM
# Procedure, shortened: as §1
# ETV2 = target: T4, ETV2 (Homo sapiens, UniProt O00321 1-342); details: protein: recombinant; tags: N-terminal GST; dsDNA, one strand shown
# T4 sequence: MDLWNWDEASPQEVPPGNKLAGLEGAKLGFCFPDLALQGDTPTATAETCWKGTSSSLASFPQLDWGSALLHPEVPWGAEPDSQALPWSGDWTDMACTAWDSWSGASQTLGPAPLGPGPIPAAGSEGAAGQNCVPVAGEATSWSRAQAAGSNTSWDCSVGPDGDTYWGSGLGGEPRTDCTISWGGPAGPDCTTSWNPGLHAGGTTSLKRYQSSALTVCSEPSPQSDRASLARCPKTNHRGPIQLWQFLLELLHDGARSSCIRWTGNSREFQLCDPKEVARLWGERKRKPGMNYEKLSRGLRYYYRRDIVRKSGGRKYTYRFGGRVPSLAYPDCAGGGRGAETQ
# Procedure, shortened: as §1
# ELF3 = target: T5, ELF3 (Homo sapiens, UniProt P78545 1-371); details: protein: recombinant; tags: N-terminal GST; dsDNA, one strand shown
# T5 sequence: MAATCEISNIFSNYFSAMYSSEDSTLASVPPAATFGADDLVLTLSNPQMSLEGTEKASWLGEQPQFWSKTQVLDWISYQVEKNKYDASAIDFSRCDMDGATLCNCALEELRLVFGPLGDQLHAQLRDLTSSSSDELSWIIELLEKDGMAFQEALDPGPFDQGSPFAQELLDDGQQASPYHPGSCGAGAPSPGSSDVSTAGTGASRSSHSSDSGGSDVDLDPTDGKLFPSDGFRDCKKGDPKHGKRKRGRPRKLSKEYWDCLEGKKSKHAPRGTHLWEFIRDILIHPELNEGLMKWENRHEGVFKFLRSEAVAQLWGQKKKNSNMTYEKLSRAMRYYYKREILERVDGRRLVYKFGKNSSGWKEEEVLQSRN
# Procedure, shortened: as §1
# CRX = CRX (Homo sapiens, UniProt O43186 1-299); details: protein: recombinant; tags: N-terminal GST; dsDNA, one strand shown
# Sequence of CRX (O43186 whole entry): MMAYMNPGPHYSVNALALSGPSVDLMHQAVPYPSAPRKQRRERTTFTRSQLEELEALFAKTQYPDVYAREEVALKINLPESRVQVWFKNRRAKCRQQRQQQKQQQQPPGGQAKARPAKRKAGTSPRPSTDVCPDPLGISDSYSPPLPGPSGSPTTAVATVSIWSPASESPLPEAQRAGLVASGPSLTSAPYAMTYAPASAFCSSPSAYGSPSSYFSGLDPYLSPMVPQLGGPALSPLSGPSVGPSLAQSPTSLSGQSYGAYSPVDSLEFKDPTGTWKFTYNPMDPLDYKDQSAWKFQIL
# Procedure, shortened: as §1
# ETV1 = ETV1 (Homo sapiens, UniProt P50549 1-477); details: protein: recombinant; tags: N-terminal GST; dsDNA, one strand shown
# Sequence of ETV1 (P50549 whole entry): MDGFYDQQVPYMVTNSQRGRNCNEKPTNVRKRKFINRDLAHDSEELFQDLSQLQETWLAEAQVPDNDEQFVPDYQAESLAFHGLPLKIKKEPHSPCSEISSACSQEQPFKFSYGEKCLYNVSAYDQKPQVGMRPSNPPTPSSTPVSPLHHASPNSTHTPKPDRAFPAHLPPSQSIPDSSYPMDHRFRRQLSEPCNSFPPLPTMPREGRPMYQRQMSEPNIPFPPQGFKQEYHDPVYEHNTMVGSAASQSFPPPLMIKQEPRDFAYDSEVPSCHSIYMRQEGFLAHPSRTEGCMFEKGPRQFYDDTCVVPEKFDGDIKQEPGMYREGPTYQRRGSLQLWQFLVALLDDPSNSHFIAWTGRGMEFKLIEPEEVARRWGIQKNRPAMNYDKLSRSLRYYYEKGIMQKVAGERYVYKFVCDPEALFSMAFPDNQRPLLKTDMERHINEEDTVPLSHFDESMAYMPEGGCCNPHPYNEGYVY
# Procedure, shortened: as §1
Sequence,binding signal (FEV),binding signal (ETV5),binding signal (HSF1),binding signal (SPIC),binding signal (ELF4),binding signal (ELK4),binding signal (ETV2),binding signal (ELF3),binding signal (CRX),binding signal (ETV1)
GTTTCT,"1.16 fold enrichment (6-mer frequency, TF over GST control)","1.24 fold enrichment (6-mer frequency, TF over GST control)","1.84 fold enrichment (6-mer frequency, TF over GST control)","1.28 fold enrichment (6-mer frequency, TF over GST control)","1.28 fold enrichment (6-mer frequency, TF over GST control)","1.15 fold enrichment (6-mer frequency, TF over GST control)","1.25 fold enrichment (6-mer frequency, TF over GST control)","1.2 fold enrichment (6-mer frequency, TF over GST control)","1.15 fold enrichment (6-mer frequency, TF over GST control)","1.33 fold enrichment (6-mer frequency, TF over GST control)"
AACTGC,"1.42 fold enrichment (6-mer frequency, TF over GST control)","1.38 fold enrichment (6-mer frequency, TF over GST control)","1.07 fold enrichment (6-mer frequency, TF over GST control)","1.49 fold enrichment (6-mer frequency, TF over GST control)","1.31 fold enrichment (6-mer frequency, TF over GST control)","1.33 fold enrichment (6-mer frequency, TF over GST control)","1.19 fold enrichment (6-mer frequency, TF over GST control)","1.32 fold enrichment (6-mer frequency, TF over GST control)","1.05 fold enrichment (6-mer frequency, TF over GST control)","1.36 fold enrichment (6-mer frequency, TF over GST control)"
ATTCTA,"1.14 fold enrichment (6-mer frequency, TF over GST control)","1.16 fold enrichment (6-mer frequency, TF over GST control)","3.09 fold enrichment (6-mer frequency, TF over GST control)","1.26 fold enrichment (6-mer frequency, TF over GST control)","1.2 fold enrichment (6-mer frequency, TF over GST control)","1.32 fold enrichment (6-mer frequency, TF over GST control)","1.26 fold enrichment (6-mer frequency, TF over GST control)","1.24 fold enrichment (6-mer frequency, TF over GST control)","1.84 fold enrichment (6-mer frequency, TF over GST control)","1.2 fold enrichment (6-mer frequency, TF over GST control)"
GCTCCA,"1.22 fold enrichment (6-mer frequency, TF over GST control)","1.23 fold enrichment (6-mer frequency, TF over GST control)","1.16 fold enrichment (6-mer frequency, TF over GST control)","1.08 fold enrichment (6-mer frequency, TF over GST control)","1.22 fold enrichment (6-mer frequency, TF over GST control)","1.24 fold enrichment (6-mer frequency, TF over GST control)","1.29 fold enrichment (6-mer frequency, TF over GST control)","1.21 fold enrichment (6-mer frequency, TF over GST control)","1.01 fold enrichment (6-mer frequency, TF over GST control)","1.12 fold enrichment (6-mer frequency, TF over GST control)"
CTTCTT,"1.48 fold enrichment (6-mer frequency, TF over GST control)","1.59 fold enrichment (6-mer frequency, TF over GST control)","1.84 fold enrichment (6-mer frequency, TF over GST control)","1.61 fold enrichment (6-mer frequency, TF over GST control)","1.6 fold enrichment (6-mer frequency, TF over GST control)","1.58 fold enrichment (6-mer frequency, TF over GST control)","1.53 fold enrichment (6-mer frequency, TF over GST control)","1.45 fold enrichment (6-mer frequency, TF over GST control)","1.89 fold enrichment (6-mer frequency, TF over GST control)","1.48 fold enrichment (6-mer frequency, TF over GST control)"
TTCTGA,"1.22 fold enrichment (6-mer frequency, TF over GST control)","1.23 fold enrichment (6-mer frequency, TF over GST control)","1.48 fold enrichment (6-mer frequency, TF over GST control)","1.03 fold enrichment (6-mer frequency, TF over GST control)","1.45 fold enrichment (6-mer frequency, TF over GST control)","1.4 fold enrichment (6-mer frequency, TF over GST control)","1.23 fold enrichment (6-mer frequency, TF over GST control)","1.13 fold enrichment (6-mer frequency, TF over GST control)","1.41 fold enrichment (6-mer frequency, TF over GST control)","1.27 fold enrichment (6-mer frequency, TF over GST control)"
AAAGAC,"1.06 fold enrichment (6-mer frequency, TF over GST control)","1.05 fold enrichment (6-mer frequency, TF over GST control)","1.11 fold enrichment (6-mer frequency, TF over GST control)","1.01 fold enrichment (6-mer frequency, TF over GST control)","1.04 fold enrichment (6-mer frequency, TF over GST control)","1.04 fold enrichment (6-mer frequency, TF over GST control)","1.03 fold enrichment (6-mer frequency, TF over GST control)","1.01 fold enrichment (6-mer frequency, TF over GST control)","1.13 fold enrichment (6-mer frequency, TF over GST control)","1.03 fold enrichment (6-mer frequency, TF over GST control)"
